# Reference: the supplement of paper PMC10037445
# Whole data set: some 2,900 compounds, median “IRF Lucia reporter activity, fold change vs agonist alone” near 0.9, cut for the highest 2% near 2.8. For the sample, the highest values were picked, then their nearest neighbours and some compounds at random.
# Legend:
# [1] = system: RAW-Dual; assay: IRF Lucia reporter activity, fold change vs agonist alone; cytotoxicity flag (confluency mask): not cytotoxic; higher = enhanced IRF activity
# In short: (§1)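 After 50 nL of library stock was delivered by pin tool to RAW-Dual macrophages (50,000 cells/well, DMEM, 384-well plates), a PRR agonist was added 1 h later and the plates were kept at 37 °C, 5% CO2. Twenty hours later, IRF was read from supernatant by QuantiLuc luminescence and NF-κB by QuantiBlue absorbance at 620 nm. Reporter activity is stated as fold change over agonist-alone wells. Wells with IncuCyte confluency under 70% of agonist controls in both mask sets were counted as cytotoxic.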
# [2] = system: RAW-Dual; assay: IRF Lucia reporter activity, fold change vs agonist alone; higher = enhanced IRF activity; settings: cytotoxicity flag (confluency mask): not cytotoxic, agonist: MPLA (TLR4) […]
# In short: as §1
# [3] = system: RAW-Dual; assay: IRF Lucia reporter activity, fold change vs agonist alone; cytotoxicity flag (confluency mask): cytotoxic (confluency <70% of control); higher = enhanced IRF activity
# In short: as §1
# [4] = agonist: 3'3'-cGAMP (STING) 10 ug/mL
# [5] = library stock concentration (final ~1000-fold dilution): 10 mM
smiles,measurement,setting,value
CC1CCC2C(C)C(OC(=O)CCC(=O)O)OC3OC4(C)CCC1C32OO4 (stereo not given) (library stock concentration (final ~1000-fold dilution): 10 mM),IRF Lucia reporter activity,[1]; [4],0.638
same,IRF Lucia reporter activity,[1]; agonist: LPS (TLR4) 0.1 ug/mL,0.706
CC1CCC2C(C)C(OC(=O)CCC(=O)O)OC3OC4(C)CCC1C32OO4 (stereo not given),IRF Lucia reporter activity,[2]; [5],0.737
COc1ccc(CCc2nc3cc(-c4c(C)noc4C)ccc3n2CC(C)N2CCOCC2)cc1Cl (stereo not given),IRF Lucia reporter activity,[2]; [5],0.203
COc1ccc(CCc2nc3cc(-c4c(C)noc4C)ccc3n2CC(C)N2CCOCC2)cc1Cl (stereo not given) (library stock concentration (final ~1000-fold dilution): 10 mM),IRF Lucia reporter activity,[1]; [4],0.452
same,IRF Lucia reporter activity,[1]; agonist: LPS (TLR4) 0.1 ug/mL,0.421
COC1=CC(c2cc3ccccc3[nH]2)=N/C1=C\c1[nH]c(C)cc1C.CS(=O)(=O)O (library stock concentration (final ~1000-fold dilution): 10 mM),IRF Lucia reporter activity,[1]; [4],0.38
same,IRF Lucia reporter activity,[1]; agonist: LPS (TLR4) 0.1 ug/mL,3.87
Cc1cc(C)c(/C=C2\C(=O)Nc3ccccc32)[nH]1,IRF Lucia reporter activity,[2]; [5],0.781
COC1=CC(c2cc3ccccc3[nH]2)=N/C1=C\c1[nH]c(C)cc1C.CS(=O)(=O)O,IRF Lucia reporter activity,[2]; [5],5.45
Cc1cc(C)c(/C=C2\C(=O)Nc3ccccc32)[nH]1 (library stock concentration (final ~1000-fold dilution): 10 mM),IRF Lucia reporter activity,[1]; [4],0.77
same,IRF Lucia reporter activity,[1]; agonist: LPS (TLR4) 0.1 ug/mL,0.578
O=C(c1cc(-c2cc3c(cc2C(=O)N2Cc4ccccc4CC2CN2CCOCC2)OCO3)n2c1CCCC2)N(c1ccccc1)c1ccc(O)cc1 (stereo not given) (library stock concentration (final ~1000-fold dilution): 10 mM),IRF Lucia reporter activity,[1]; [4],0.268
same,IRF Lucia reporter activity,[1]; agonist: LPS (TLR4) 0.1 ug/mL,0.935
Oc1cc(O)c2c(c1)OC(c1ccc(O)c(O)c1)C(O)[C@H]2c1c(O)cc(O)c2c1OC(c1ccc(O)c(O)c1)C(O)C2 (stereo not given in full) (library stock concentration (final ~1000-fold dilution): 10 mM),IRF Lucia reporter activity,[1]; [4],0.867
same,IRF Lucia reporter activity,[1]; agonist: LPS (TLR4) 0.1 ug/mL,1.27
COc1ncc(-c2cc(-c3ncc(CN4CC(C)OC(C)C4)o3)c3cn[nH]c3c2)cc1NS(C)(=O)=O (stereo not given) (library stock concentration (final ~1000-fold dilution): 10 mM),IRF Lucia reporter activity,[3]; [4],0.865
same,IRF Lucia reporter activity,[3]; agonist: LPS (TLR4) 0.1 ug/mL,4.5
CC(C)N1CCN(Cc2cnc(-c3cc(-c4cccc5[nH]ccc45)cc4[nH]ncc34)o2)CC1 (library stock concentration (final ~1000-fold dilution): 10 mM),IRF Lucia reporter activity,[1]; [4],0.609
same,IRF Lucia reporter activity,[1]; agonist: LPS (TLR4) 0.1 ug/mL,1.42
CN1CCN(C(=O)c2ccc(-c3ccc4c(C=O)c(O)ccc4c3)s2)CC1 (library stock concentration (final ~1000-fold dilution): 10 mM),IRF Lucia reporter activity,[1]; [4],0.228
same,IRF Lucia reporter activity,[1]; agonist: LPS (TLR4) 0.1 ug/mL,0.45
Cc1cnc(Nc2ccc(F)cc2Cl)nc1-c1c[nH]c(C(=O)NC(CO)c2cccc(Cl)c2)c1 (stereo not given) (library stock concentration (final ~1000-fold dilution): 10 mM),IRF Lucia reporter activity,[1]; [4],0.474
same,IRF Lucia reporter activity,[1]; agonist: LPS (TLR4) 0.1 ug/mL,1.16
CN1CCc2c(c3ccccc3n2Cc2ccccc2)C1.CN1CCc2c(c3ccccc3n2Cc2ccccc2)C1.O=S(=O)(O)c1cccc2c(S(=O)(=O)O)cccc12,IRF Lucia reporter activity,[2]; library stock concentration (final ~1000-fold dilution): 2 mM,1.25
